# Screens deposited in PubChem BioAssay by several laboratories.
# A selection: hits, their analogues and other compounds. The true share with any hit is near 3%.
# SKKanGAS inh – blocks kanamycin growth of S. pyogenes SKKanGAS strain. 300,000 compounds, 1.3% hits. inhibition, % at 7.5 µM. AID 1662. BacTiter-Glo, 6 h;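 active = mean replicate score, as percent of positive control median, at least 50; inconclusive = mean below 50 but one replicate at or above 50; inactive = mean and every replicate below 50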;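 also: strain carries kanamycin resistance gene driven by streptokinase promoter and grows in 40 µg/ml kanamycin; loss of luminescence reflects streptokinase promoter inhibition or plain growth inhibition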
# CSC inhib – cancer stem cell inhibition; cancer stem cell-like cells viability, luminescence; inhibition, % at 7.5 µM; 300,000 compounds, 1.1% hits; AID 2717; in the data active = inhibition above about 75%; inconclusive = no clear call, values can overlap the other calls; tested in HMLE shEcad cells
# IEC-6 tox – counter-screen for KLF5 inhibitors: cytotoxicity in IEC-6 cells. IEC-6 cytotoxicity, luminescence viability. inhibition, % at 5 µM. 290,000 compounds, 0.78% hits; in the data active = inhibition above about 22%
# KLF5 inh – inhibitors of KLF5 expression; inhibition, % at 5 µM; 290,000 compounds, 0.23% hits; DLD-1 KLF5 promoter-luciferase reporter, luminescence;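 active = inhibition above a per-plate limit of that plate's mean compound inhibition plus 3 SD, cut at about 60% in these data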;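 also: higher means less KLF5 promoter-driven luciferase light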
# aSyn 5UTR inh – MLPCN primary screen, SNCA 5' untranslated region | alpha-synuclein 5'UTR reporter, inhibitor activity | inhibition, % (tested at 7.5 µM) | 300,000 compounds, 0.82% hits; in the data active = inhibition above about 60%; inconclusive = no clear call, values can overlap the other calls;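 also: H4 neuroglioblastoma cells stably carrying SNCA 5'UTR luciferase fusion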
# Numbers stand for hits; . = inactive; ? = inconclusive; / = no result given.
SMILES,SKKanGAS inh,CSC inhib,IEC-6 tox,KLF5 inh,aSyn 5UTR inh
CCC1(C)Cc2c(sc3nc(SC)n(Cc4ccccc4)c(=O)c23)CO1 (stereo not given),.,96,.,.,.
CC1CCN(C(=O)N2c3ccccc3Sc3ccccc32)CC1,54,.,.,.,.
Cc1nn(-c2ccc(Cl)cc2)c(Cl)c1/C=N/NC(=O)c1ccc(NS(=O)(=O)c2cccs2)cc1,63,.,/,/,.
O=C(N/N=C/c1cccc(Cl)c1)c1c(O)c2c([nH]c1=O)CCCC2,.,.,.,.,.
Cn1cc([N+](=O)[O-])c(C(=O)Nc2cc(Oc3cccnc3)cc([N+](=O)[O-])c2)n1,.,.,24,.,.
CCc1nc2ccccc2c2nc3ccccc3n12,.,.,.,.,.
O=C(CNC(=O)c1ccc(N2CCCC2=O)cc1)Nc1ccc(F)c(F)c1F,/,.,/,/,/
Cc1c(CCC(=O)O)c(=O)oc2cc3oc4c(c3cc12)CCCC4,.,.,.,.,68.0
CC(C)CN1C(=S)SC(C)(C)C1n1oc(=O)n(-c2ccc(Cl)cc2)c1=O (stereo not given),71,.,.,.,.
COc1ccc(-c2cc(-c3cc(C)ccc3O)[nH]n2)cc1,?,.,.,.,.
COCc1cc(C)nc2sc(C(=O)NN)c(-n3cccc3)c12,.,.,.,.,71
Cc1ccc(CN2C(=O)/C(=C\c3ccc(C(=O)NCc4cccnc4)cc3)Oc3ccccc32)cc1,.,108,.,.,101
O=C(NNC(=O)c1ccccc1OCc1ccccc1Cl)c1csc(N2CCOCC2)n1,60.2,/,.,.,.
O=S(=O)(Nc1ccc(S(=O)(=O)N2CCCC2)cc1)c1ccc(F)cc1F,/,.,/,/,/
CCCCNS(=O)(=O)c1ccc2nc(-c3cccs3)cc(C(=O)NCC(OC)OC)c2c1,.,.,.,.,.
CN1CCN(C(=S)c2cn(CCOc3ccccc3F)c3ccccc23)CC1,.,.,.,.,.
C#CCOCCOCCOCCNc1nc(N2CCN(C(=O)CCCCCCCCCCNC(=O)[C@H]([C@@H](C)CC)n3cc(CCCCCN)nn3)CC2)nc(N2CCN(C(=O)CCCCCCCCCCNC(=O)[C@@H]([C@H](C)O)n3cc(C)nn3)CC2)n1,/,109,/,/,/
Cc1ccc(C(=O)NNC(=S)NC(=O)c2ccc(Cl)cc2)cc1,100,.,.,.,.
O=C(NC(=S)NCCc1ccccc1)C1CCCCC1,.,102,.,.,.
Cc1sc2ncnc(N3CCN(CCOc4ccc(Cl)cc4)CC3)c2c1C,.,83,.,.,.
Cc1[nH]n(-c2ccccc2)c(=O)c1/C=N/NC(=O)c1ccc(O)cc1O,102,/,.,.,.
Cc1nn(-c2ccccc2Cl)c(Cl)c1/C=N/Nc1cccc(C(=O)O)c1,.,.,.,.,103
O=C(NC1=NCCS1)c1cc(-c2ccccc2)nn1-c1ccccc1,51,/,/,/,.
CC(=O)C(Cc1ccccc1)NC(=O)COc1ccc2c(c1)OCO2 (stereo not given),/,.,/,/,/
Cc1ccc(NC(=O)c2cc(-c3ccccc3)nn2-c2ccccc2)cc1,.,88,.,.,.
SMILES,SKKanGAS inh,CSC inhib,IEC-6 tox,KLF5 inh,aSyn 5UTR inh
Cc1onc(-c2ccccc2)c1C(=O)Nc1ccccc1N1CCOCC1,.,.,.,.,.
Cn1c2c(c(=O)n(C)c1=O)C(C(F)(F)F)(C(F)(F)F)N=C(CCC1CCCCC1)N2,.,.,.,.,.
CC1=NN(S(=O)(=O)c2ccc(C)cc2)C(=O)c2ccccc2O1,.,.,.,.,.
CC(=O)c1c(C)[nH]c(C(=O)CN2C(=O)NC(CCc3ccccc3)C2=O)c1C (stereo not given),.,.,.,.,.
O=C1NC(=O)C(Cc2c[nH]c3ccccc23)N1 (stereo not given),.,.,.,.,.
Cc1cc(Cl)ccc1OC(C)C(=O)Nc1ccc(S(=O)(=O)Nc2cnc3ccccc3n2)cc1 (stereo not given),67,.,.,.,.
CCC(=O)Nc1nc2ccccc2n1Cc1ccc(C)cc1,94,.,.,.,77
COCCCn1c(O)c(/C=C2\N=C(C#N)C(=Nc3ccc(C)cc3)O2)sc1=S,53,.,.,.,.
CC[C@H]1OC(=O)C[C@@H](O)[C@H](C)[C@@H](O[C@@H]2O[C@H](C)C[C@H](N(C)C)[C@H]2O)[C@@H](CC=O)C[C@@H](C)C(=O)C=C[C@]2(C)O[C@H]2[C@@H]1C,111,.,/,/,.
CC(C)(C)CC(C)(C)c1ccc(OCCOCC[N+](C)(C)Cc2ccccc2)cc1,/,118,/,/,/
O=c1[nH]cc(C(F)(F)F)cc1NS(=O)(=O)c1ccccc1[N+](=O)[O-],.,.,.,.,.
C[C@@H]1CC=C[C@H]2[C@H]1C(=O)N(Cc1ccccc1)[C@H]2c1ccc(F)c(Br)c1,.,/,/,/,.
O=C(c1ccccc1F)N(Cc1nc2ccccc2c(=O)[nH]1)C1CCCC1,.,.,.,.,.
O=C(NNC(=O)c1cc(-c2ccc(Cl)cc2)nc2ccccc12)c1csc(N2CCOCC2)n1,59.7,.,/,/,.
C=C(C)COc1ccc(-c2nc(N)ncc2-c2ccc(Cl)cc2)c(O)c1,99.0,103.8,.,.,.
CCCOc1ccc(C(=O)Nc2ccc(NC(=O)c3cccs3)cc2)cc1,.,/,.,.,.
Fc1ccc(/C=C2\CCCC3=C2Nc2ncnn2C3c2ccc(F)cc2)cc1 (stereo not given),64,.,.,.,.
CC(=O)c1ccc(-c2ccc([C@H]3[C@@H]4C=CCC[C@@]4(C)C(=O)N3Cc3ccccc3)c(F)c2)cc1,.,121.2,/,/,.
CCc1ccc(C(=O)COC(=O)c2ccccc2OC)cc1,.,.,.,.,.
COc1ccc2nc(-n3c(O)c(C4=c5ccccc5=NC4=O)[nH]c3=S)sc2c1,104,111,.,.,.
Cc1ccc(C(=O)Nc2ccc(Nc3ccccc3)cc2)c(Cl)c1,.,.,.,.,.
COc1cc(C(=O)NCC2(N(C)C)CCCCC2)ccc1OCc1ccccc1,.,.,.,.,.
CCOc1ccc(-c2nnc(NC(=O)c3ccc(OCC(C)C)c(OC)c3)o2)cc1,115.2,103.1,.,.,?
CCCCCCc1nc2ccccc2c(=O)n1NC(=O)c1c(O)c2cccc3c2n(c1=O)CC3,/,/,.,.,/
CC(O)CNc1nc(NCc2ccccc2)c2cnn(C)c2n1 (stereo not given),.,.,.,.,.
SMILES,SKKanGAS inh,CSC inhib,IEC-6 tox,KLF5 inh,aSyn 5UTR inh
COc1ccc2nc(NC(=O)Nc3ccccc3)sc2c1,.,/,.,.,.
O=C(NCc1ccc(F)cc1)C(=O)NCC1OCCCN1S(=O)(=O)c1cccs1 (stereo not given),.,.,.,.,.
CCCCCCC(=O)NNC(=O)c1c(O)c2ccccc2n(CCC)c1=O,92.3,.,.,.,.
Cc1ccc2c(c1)C(=O)C(=O)N2CCOc1ccccc1,.,.,91,.,.
CC1C/C(=C/c2ccncc2)C(=O)/C(=C/c2ccncc2)C1 (stereo not given),.,77,.,.,.
COc1cc(C(=O)NC(=S)NC(C)C)cc(OC)c1OC,.,.,.,.,.
